High-throughput results from PubChem.
In the library only some 1.6% were active in any assay of this set; here they are far more common.
KCNQ2 pot – KCNQ2 (rat) channel potentiation | AID 2239 | B-score at 10 µM | CHO-K1 KCNQ2, FluxOR thallium flux fluorescence; stronger effect = higher value | O88943 | hit rate 0.54% among 310,000;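 active = fluorescence ratio B-score at least 3 SD of library B-scores, with initial fluorescence B-score within 3 of them, cut at about 5.3 in these data; same plate scores as AID 2156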;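 note: B-score of peak minus minimum over baseline fluorescence ratio after K+ and Tl+ stimulus; positive B-score means potentiation of KCNQ2 with more thallium influx and brighter signal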
KCNQ2 inh – inhibitors of rat KCNQ2 potassium channel | CHO-K1 KCNQ2, FluxOR thallium flux, 20 min; stronger effect = lower value | B-score at 10 µM | hit rate 1.1% among 310,000 | AID 2156;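 active = fluorescence ratio B-score at most minus 3 library SDs, with starting brightness B-score within 2 library SDs, cut at about -5.5 in these data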
Kir21 conf inh – confirmation of mouse Kir2.1 potassium channel inhibitors; hit rate 41% among 2,300; shares compounds with KCNQ2 pot; Tl flux remaining, % of negative control (stronger effect = lower value), % at 10 µM; AID 2032; Kir2.1-expressing cells, FluxOR thallium flux fluorescence; stronger effect = lower value;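 active = Primary-screen hit whose thallium flux fell at least 3 control SD below untreated wells in both duplicates, with normal baseline fluorescence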
Target sequence (P35561 whole entry, looked up): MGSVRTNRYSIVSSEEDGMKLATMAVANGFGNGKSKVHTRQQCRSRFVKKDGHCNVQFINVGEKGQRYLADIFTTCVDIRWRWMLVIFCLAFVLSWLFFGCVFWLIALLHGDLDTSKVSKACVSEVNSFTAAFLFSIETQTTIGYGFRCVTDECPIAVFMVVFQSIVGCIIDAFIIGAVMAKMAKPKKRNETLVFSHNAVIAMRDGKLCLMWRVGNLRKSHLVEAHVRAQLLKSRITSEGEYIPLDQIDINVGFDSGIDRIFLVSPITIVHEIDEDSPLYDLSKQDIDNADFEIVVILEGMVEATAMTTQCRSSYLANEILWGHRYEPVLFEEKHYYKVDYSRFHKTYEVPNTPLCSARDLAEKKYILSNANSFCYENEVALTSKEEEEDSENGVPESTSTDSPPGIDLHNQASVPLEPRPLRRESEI
HEK293 Tl flux – alters thallium flux in parental HEK293 cells, Kir2.1 counter-screen | shares compounds with KCNQ2 pot | FluxOR thallium flux fluorescence; 0% = unstimulated blank wells | FluxOR signal as % of negative control (100 = no effect), % at 10 µM | hit rate 19% among 2,300;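 active = dye signal at least 3 control SD above or below untreated wells in both duplicates, raw fluorescence within 3, either direction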;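 note: percent is based on the flux ratio of peak minus minimum fluorescence over baseline F0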
CHO-K1 Tl ctr – alters thallium flux in parental CHO-K1 cells, KCNQ2 counter-screen. shares compounds with KCNQ2 pot. FluxOR thallium flux fluorescence; zero = vehicle mean+3SD, 100% = vehicle-minus-blank window. activity increase over 3SD of controls, % at 10 µM. hit rate 43% among 1,200;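 active = signal rise of at least 3 SD above the untreated control mean, in both duplicate wells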;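 note: counter screen of KCNQ2 potentiator hits so any rise reflects channel-independent effects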
KCNQ1 sel pot – selectivity of KCNQ2 potentiators: effect on human KCNQ1. shares compounds with KCNQ2 pot. CHO KCNQ1 stable, FluxOR thallium flux fluorescence; beyond 3SD, as % of vehicle-control signal. activation over 3SD threshold, % at 10 µM. hit rate 28% among 1,200;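 active = fluorescence ratio rise of at least 3 SD of vehicle wells above their mean, in both replicate wells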
KCNQ2 pot confirm – rat KCNQ2 channel potentiator confirmation | shares compounds with KCNQ2 pot | CHO-KCNQ2 cells, FluxOR thallium flux fluorescence | potentiation, less the hit threshold, % at 10 µM | hit rate 68% among 1,200 | AID 2287;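 active = fluorescence ratio rising 3 SD or more over the vehicle control mean in both replicates, plus primary screen hit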;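 note: peak minus minimum thallium fluorescence divided by baseline after K/Tl stimulus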
Kir2-1 sel – tests whether KCNQ2 potentiators also affect mouse Kir2.1; shares compounds with KCNQ2 pot; HEK293 Kir2.1, FluxOR thallium flux fluorescence; activity over 3SD threshold, % at 10 µM; hit rate 2% among 1,200;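 active = fluorescence ratio rise of at least 3 SD above the vehicle-control mean, seen in both replicates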
KCNQ2 W236L pot – rat KCNQ2 W236L mutant potentiation by KCNQ2 potentiators | current increase over 3SD of negative controls (%), stronger effect = higher value, % at 25 µM | CHO KCNQ2-W236L, automated patch clamp current | hit rate 10% among 940 | AID 2558 | shares compounds with KCNQ2 pot;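 active = current increase at least 3 SD of the untreated controls above them in both duplicate recordings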
A number is an active result; n = inactive; x = no result given; ! = a repeat was not active.

SMILES	KCNQ2 pot	KCNQ2 inh	Kir21 conf inh	HEK293 Tl flux	others
Cc1nc(NC(=O)C2CCCC2)sc1Cc1ccc2c(c1)OCO2	n	n	x	x
CN(NS(=O)(=O)c1ccc(Cl)cc1)c1ncc(C(F)(F)F)cc1Cl	n	n	57.5%	n
COc1ccccc1N1CCN(C(=O)c2cc(=O)c3ccc(C)cc3o2)CC1	n	n	x	x
Cc1ccc(NC(=O)CNC(=O)CC23CC4CC(CC(C4)C2)C3)c(O)c1	10.2	n	n	n	CHO-K1 Tl ctr=n;KCNQ1 sel pot=n;KCNQ2 pot confirm=24.7;Kir2-1 sel=n;KCNQ2 W236L pot=n
CC1C(=O)C(C)C(c2ccc3c(c2)OCO3)NC1c1ccc2c(c1)OCO2 (centres undefined)	x	n	x	x
S=C(NCCc1c[nH]c2ccccc12)NC1CC1	x	n	x	x
CC(=O)c1sc(NC(=O)C2CCN(C(=O)c3ccccc3C)CC2)nc1-c1ccccc1	x	n	x	x
COc1ccc(CNC/C=C/c2ccccc2)cc1	n	n	18.0%	n
COc1cc(NC(=S)N2CCCCC2C)c(OC)cc1Cl (centres undefined)	x	n	x	x
Cc1cc(C)c(/C=N/NC(=O)c2nnn(-c3nonc3N)c2CN2CCC(C)CC2)c(C)c1	x	n	x	x
CC1=NNC(=O)C1CC(=O)N/N=C/c1ccc(C)o1 (centres undefined)	n	n	x	x
COc1ccc(NC(=O)c2cc(OC)c(OC)c(OC)c2Br)cc1OC	n	n	x	x
Cc1ccc(C(O)(CNCc2ccccc2)c2ccccc2)cc1 (centres undefined)	x	n	46.0%	n
O=C(NCC1CCN(Cc2ccc(F)cc2)CC1)C1CCCN(c2ncnc3c2nc2n3CCCCC2)C1 (centres undefined)	x	n	x	x
O=C(Nc1nnc(C2=COCCO2)o1)c1cccc(C(F)(F)F)c1	x	n	x	x
CCOc1ccc(C(=O)NC(Cc2ccccc2)C(=O)OC)cc1 (centres undefined)	x	n	x	x
CC(NC(=O)/C(C#N)=C/c1ccc([N+](=O)[O-])o1)c1ccccc1 (centres undefined)	x	n	n	64.0%
COc1ccccc1N1CCN(C(=O)c2oc3ccc(Br)cc3c2C)CC1	x	n	x	x
Cc1sc(N/N=C/c2ccco2)nc1-c1ccccc1	n	n	x	x
O=C1CC(N2CCN(Cc3ccc(Cl)cc3)CC2)C(=O)N1CCc1ccccc1 (centres undefined)	5.84	n	n	n	CHO-K1 Tl ctr=n;KCNQ1 sel pot=n;KCNQ2 pot confirm=22.5;Kir2-1 sel=n;KCNQ2 W236L pot=n
Cc1ccc2c(c1)cc(CN(CCc1ccccc1)C(=O)N1CCOCC1)c1nnnn12	x	n	x	x
COc1ccc(/C=N/c2sc3c(c2C#N)CCN(Cc2ccccc2)C3)c(O)c1	x	n	x	x
Cn1c(=O)cc(SCC(=O)NCC2CCCO2)c2ccc(Cl)cc21 (centres undefined)	6.2	n	n	n	CHO-K1 Tl ctr=n;KCNQ1 sel pot=92;KCNQ2 pot confirm=n;Kir2-1 sel=n
CCSc1nc(C2CC2)cc(-c2cccs2)c1C#N	x	n	x	x
COc1ccc2c(c1)Cc1sc(NC(=O)c3ccccc3)nc1-2	n	n	x	x
SMILES	KCNQ2 pot	KCNQ2 inh	Kir21 conf inh	HEK293 Tl flux	others
CN1CCC(CNC(=O)Nc2csc3ccccc23)CC1	n	n	x	x
CCCCOCCCNC(=O)c1ccc2c(c1)OCO2	6.5	n	n	n	CHO-K1 Tl ctr=1.4;KCNQ1 sel pot=n;KCNQ2 pot confirm=n;Kir2-1 sel=n
O=C(CSc1nnnn1-c1ccc(Cl)cc1)NNC(=O)c1ccc([N+](=O)[O-])cc1	x	n	x	x
COC(C(=O)NC(C(C)C)C(C)C)c1ccccc1 (centres undefined)	x	n	x	x
Oc1c(Br)cc(Br)cc1/C=N/c1nc2c(s1)CCCC2	8.7	n	n	n	CHO-K1 Tl ctr=48;KCNQ1 sel pot=n;KCNQ2 pot confirm=26;Kir2-1 sel=n;KCNQ2 W236L pot=4.4%
CC(C(=O)NCC1CCCO1)N(C(=O)c1snc(C(N)=O)c1N)c1cccc(F)c1 (centres undefined)	n	n	x	x
COc1ccc(C2C(C#N)=C3NC(=O)c4c(sc5c4CCCCC5)N3C3=C2C(=O)CC(C)(C)C3)cc1 (centres undefined)	13.3	n	n	n	CHO-K1 Tl ctr=69.9;KCNQ1 sel pot=n;KCNQ2 pot confirm=15.2;Kir2-1 sel=n;KCNQ2 W236L pot=n
COc1ccccc1CNC(=O)C1CCN(S(=O)(=O)c2cccc3cccnc23)CC1	x	n	x	x
